Vaccinia Venus = vaccinia inhibition (Venus reporter) | Vaccinia virus Venus reporter expression, fluorescence | 330,000 tested, 0.46% active | Potency, µM (titrated, usually from 36.5 µM), for inactives: at the highest dose activity change, negative = inhibition, actives largely listed as inhibitors; calls by dose curve; tested in A549 cells; note: nearly all actives have a fitted effect of over 30% in size
VACV mCherry inh = inhibitors of vaccinia virus infection (mCherry reporter signal). Vaccinia virus mCherry reporter infection, fluorescence. AID 720579. Potency, µM (series often up to 36.5 µM), inactives show at the top dose activity change, negative = inhibition, hits mostly inhibitors. 310,000 tested, 0.63% active; calls by dose curve; tested in A549 cells; note: nearly all actives have a fitted effect of over 35% in size
Pf growth 48h = P. falciparum growth inhibition at 48 hours (one generation) | P. falciparum luciferase growth in erythrocytes, 48 h | Potency, µM (highest dose often 28.7 µM), for the others: top-dose activity change, negative = inhibition, hits mostly inhibitors | 310,000 tested, 5.9% active | AID 504832
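Luminescence readout; reporter = integrated firefly luciferase in P. falciparum. RBC culture at 2% hematocrit, 0.1% parasitemia final, 37 C/5% CO2; decreased signal taken as growth inhibition.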
Pf growth 96h = P. falciparum growth inhibition at 96 hour, primary screen for plastid delayed-death inhibitors; P. falciparum luciferase reporter growth, 96 h; Potency, µM (series often up to 28.7 µM), for the others: at the top dose activity change, negative = inhibition, actives largely listed as inhibitors; 320,000 tested, 6.9% active; AID 504834
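Readout is luminescence from an integrated firefly luciferase in P. falciparum. Red cells, 2% hematocrit and 0.05% parasitemia final, were cultured with compound through two parasite generations (96 hours) at 37 C, 5% CO2.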
AMA1 RON2 block = AMA1-RON2 (P. falciparum) interaction inhibition | 360,000 tested, 0.2% active | Potency, µM (top dose mostly 58.2 µM), inactives show at the top dose activity change, negative = inhibition, usual class: inhibitors | AlphaScreen AMA1-biotinylated RON2 peptide binding;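 note: 0% = vehicle wells and -100% = peptide control; nearly all actives have a fitted effect of over 45% in size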
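AMA1 (3D7) with his tag at 25 nM final met compounds first, then biotinylated RON2 peptide at 25 nM; detection used donor plus acceptor beads, 10 µg/mL apiece, read by AlphaScreen after 30 min at room temperature.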
The depositor's hits bear a star; ! = not confirmed by another sample; [ ] = remark or other dose. An excerpt weighted towards active compounds, which were near 8.7% of everything screened. Unless noted, calls come from the whole dose curve; as a rule, active = well fitted curve in the direction sought with a large enough effect; inconclusive = small, poorly fitted or top-dose-only effect, or another doubt; inactive = no such curve, though single readings can be large; an effect the other way counts as inactive or inconclusive. Unless noted, % is set by controls: 0 for no effect and ±100 for the full control effect; potency is the fitted concentration of half-maximal effect.

For CC(C)(C)OC(=O)[C@H](Cc1ccccc1)NC(=O)c1nc[nH]c1C(=O)NC1CCN(C(=O)OC(C)(C)C)CC1 the results were Vaccinia Venus inconclusive, VACV mCherry inh inconclusive, Pf growth 48h 4.7µM*, Pf growth 96h 3.3µM* and AMA1 RON2 block 101%.
For CSc1ccc(C2CC(=O)Oc3c2c(=O)n(C)c2ccccc32)cc1 (stereo not drawn) the results were Vaccinia Venus -21% and VACV mCherry inh -26%.
For COc1ccc2nc(N/C(N)=N/C(=S)Nc3ccccc3)nc(C)c2c1 the results were Vaccinia Venus -18%, VACV mCherry inh -30%, Pf growth 48h inconclusive, Pf growth 96h 3% and AMA1 RON2 block 33%.
Screening CC(C)Nc1nc(-c2ccncc2)nc(-c2ccc(Cl)cc2)c1C#N returned Vaccinia Venus -7%, VACV mCherry inh -1%, Pf growth 48h inconclusive, Pf growth 96h inconclusive and AMA1 RON2 block 30%.
`Cc1ccc(C(=O)NNC(=O)C2CC2)cc1Br` gave Vaccinia Venus -10%, VACV mCherry inh -1%, Pf growth 48h 14%, Pf growth 96h 28% and AMA1 RON2 block 33%.
Screening Cc1cc(NC(=O)c2cccc(S(=O)(=O)N3CCCC3)c2)no1 returned Vaccinia Venus -13%, VACV mCherry inh -12%, Pf growth 48h 6%, Pf growth 96h -1% and AMA1 RON2 block 0%.
O=C(NCc1cccs1)c1cccc(S(=O)(=O)N2CCCCC2)c1 was read as Pf growth 48h -12% and AMA1 RON2 block -2%.
Cc1ccc(C)c(NC(=O)/C(C#N)=C/c2cn(CC(=O)NCc3ccco3)c3ccccc23)c1 was read as Vaccinia Venus -12%, VACV mCherry inh inactive, Pf growth 48h 17%, Pf growth 96h 15µM* and AMA1 RON2 block 5%.
For CCn1nc(C)cc1C(=O)N1CCC2(CC1)c1ccccc1[C@@H](NC(=O)c1cccnc1)[C@@H]2O the results were Vaccinia Venus -2% and VACV mCherry inh -8%.
Screening CCN(Cc1ccc(NC(C)=O)cc1)CC1CCCN(CCc2cccc(OC)c2)C1 (stereo not drawn) returned Pf growth 48h 12µM*, Pf growth 96h 12µM* and AMA1 RON2 block 9%.
`Cc1sc2ncnc(NCC(O)c3ccc([N+](=O)[O-])cc3)c2c1C` (stereo not drawn) gave Vaccinia Venus -12%, VACV mCherry inh -4%, Pf growth 48h 9.3µM*, Pf growth 96h inconclusive and AMA1 RON2 block 0%.
`Cc1ccc(-c2csc(N)n2)cc1` gave Vaccinia Venus inconclusive, VACV mCherry inh 11µM* and AMA1 RON2 block -5%.
CN(C)c1ccc(/C=C/c2ccnc3ccc(Br)cc23)cc1 was read as Vaccinia Venus 11% and VACV mCherry inh inconclusive.
Screening O=C(/C=C\c1cn(-c2ccccc2)nc1-c1ccc2c(c1)OCCO2)N1CCOCC1 returned Pf growth 48h inconclusive, Pf growth 96h 76% and AMA1 RON2 block -4%.
`O=C(c1ccc2c(c1)N(Cc1ccc(F)cc1)C(=O)c1ccccc1S2(=O)=O)N1CCN(Cc2ccccc2)CC1` gave Vaccinia Venus -22% and VACV mCherry inh -21%.
`O=C1c2ccccc2C(=O)C1(CO)c1ccc(OC(F)F)cc1` gave Pf growth 48h 12µM*, Pf growth 96h 126% and AMA1 RON2 block 0%.
Screening Nc1ccc(C(=O)NCC(=O)O)cc1 returned Vaccinia Venus -12%, VACV mCherry inh -2%, Pf growth 48h 12µM*!, Pf growth 96h 9.3µM*! and AMA1 RON2 block 0%.
COC(=O)c1ccc(NC(=O)c2cc(=O)c3ccc(C)cc3o2)cc1 was read as Vaccinia Venus -25% and VACV mCherry inh inactive.
For CC(Oc1ccccc1)C(=O)Nc1cc(Cl)ccc1-n1cncn1 (stereo not drawn) the results were Vaccinia Venus -15%, VACV mCherry inh inactive, Pf growth 48h 3.7µM*, Pf growth 96h 2.3µM* and AMA1 RON2 block -13%.
For O=C1c2ccccc2CN2C(=O)c3ccccc3CN12 the results were Vaccinia Venus -3%, VACV mCherry inh inactive, Pf growth 48h -1%, Pf growth 96h 3.7µM*! and AMA1 RON2 block -4%.
O=C(NCc1ccccc1)C1CCN(S(=O)(=O)c2ccc(N3CCCC3=O)cc2)CC1 was read as Vaccinia Venus -16%, VACV mCherry inh inactive, Pf growth 48h inconclusive, Pf growth 96h 15µM* and AMA1 RON2 block 0%.
For Cc1ccc(Cn2nc(C)c(C(=O)NCC(c3ccc(F)cc3)N3CCOCC3)c2Cl)cc1 (stereo not drawn) the results were Pf growth 48h 10µM*, Pf growth 96h inconclusive and AMA1 RON2 block -3%.
`COCC(=O)N1CCC(Oc2ccc(C(=O)NCc3cc(C(C)C)no3)cc2)CC1` gave Vaccinia Venus -6%, VACV mCherry inh -7%, Pf growth 48h 3%, Pf growth 96h inconclusive and AMA1 RON2 block -10%.
`c1cc(-c2ccncc2)ccn1` gave Vaccinia Venus -5%, VACV mCherry inh -11%, Pf growth 48h -5%, Pf growth 96h -28% and AMA1 RON2 block -8%.
Screening COC(=O)c1cc(-c2ccc(S(=O)(=O)N3CCCC3)cc2)c(C(F)(F)F)s1 returned Vaccinia Venus 3%, VACV mCherry inh inactive, Pf growth 48h inconclusive, Pf growth 96h inconclusive and AMA1 RON2 block -4%.
For CCCC(=O)Nc1cc(C(=O)NCc2ccccc2)ccc1S(=O)(=O)c1ccc(Cl)cc1 the results were Vaccinia Venus -2% and VACV mCherry inh -3%.
`O=C(Oc1ccccc1C(=O)Nc1ccccc1)c1ccc(Br)c([N+](=O)[O-])c1` gave Vaccinia Venus -5%, VACV mCherry inh -9%, Pf growth 48h 33%, Pf growth 96h 41% and AMA1 RON2 block -2%.
CCCCN(CCCC)CC(O)c1cc(Cl)cc2c1-c1ccc(Cl)cc1C2=Cc1ccc(Cl)cc1 (stereo not drawn) was read as Vaccinia Venus -3% and VACV mCherry inh -13%.
`c1cc(CN2CCCCC2)cc(OCCCNc2nc3ccccc3s2)c1` gave Vaccinia Venus -27%, VACV mCherry inh -10%, Pf growth 48h 13µM*, Pf growth 96h 4.8µM* and AMA1 RON2 block -17%.
Nc1cc(Cl)c2nonc2c1[N+](=O)[O-] was read as Vaccinia Venus 10µM*, VACV mCherry inh 10µM*, Pf growth 48h -2%, Pf growth 96h 10% and AMA1 RON2 block -20%.
`Cc1cc(C)c(S(=O)(=O)Cc2ccccc2)c(OC(C)C)n1` gave Pf growth 48h inconclusive, Pf growth 96h 10µM* and AMA1 RON2 block 0%.

High-throughput results as filed in PubChem.
